Data as given in PubChem BioAssay AID2783 (National Center for Advancing Translational Sciences (NCATS), 2010).
Results filed as inconclusive are left out. Calls come from the whole dose curve; as a rule, active = well fitted inhibition curve with a large enough effect in the polarisation, with a control signal flat (not every such curve was filed as active); inconclusive = small, poorly fitted or top-dose-only effect, or effect the other way, or a change in a side signal; inactive = no such curve, though single readings can be large or run the other way; the % refers to the polarisation.

The molecules below were run against Menin (Homo sapiens) (UniProt O00255) (assay: Confirmation of Inhibitors Targeting the Menin-MLL Interaction in MLL Related Leukemias: Competition With Fluorescein Labeled MLL-derived Peptide). Conditions: Fluorescence polarization, fluorescein-MLL peptide displacement from menin; series mostly up to 100 µM; activity change, negative = inhibition: at the top concentration.
Menin (Homo sapiens), sequence (O00255 whole entry, looked up): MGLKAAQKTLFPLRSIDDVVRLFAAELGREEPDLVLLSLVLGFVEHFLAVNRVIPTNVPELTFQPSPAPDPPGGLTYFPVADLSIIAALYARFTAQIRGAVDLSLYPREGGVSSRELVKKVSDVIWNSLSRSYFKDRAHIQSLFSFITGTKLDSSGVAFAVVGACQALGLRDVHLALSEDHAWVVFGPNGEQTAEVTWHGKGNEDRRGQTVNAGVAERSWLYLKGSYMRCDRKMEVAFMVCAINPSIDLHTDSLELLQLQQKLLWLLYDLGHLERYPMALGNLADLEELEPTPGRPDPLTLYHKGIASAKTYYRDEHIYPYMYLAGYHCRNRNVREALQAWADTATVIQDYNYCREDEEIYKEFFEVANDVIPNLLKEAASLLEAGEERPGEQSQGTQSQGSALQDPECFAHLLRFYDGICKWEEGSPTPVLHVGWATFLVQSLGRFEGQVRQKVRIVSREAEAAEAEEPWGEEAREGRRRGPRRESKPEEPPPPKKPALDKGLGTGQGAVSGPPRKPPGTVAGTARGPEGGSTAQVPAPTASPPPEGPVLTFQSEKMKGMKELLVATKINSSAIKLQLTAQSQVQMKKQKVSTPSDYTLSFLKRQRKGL
% is set by controls: 0 for no effect and ±100 for the full control effect.

Activity change, negative = inhibition, inactive:
O=S(=O)(c1ccc(-c2csc(Nc3ccc(Br)cc3)n2)cc1)N1CCCC1 1.46% [at 288 µM], CCOC(=O)Cn1c2ccccc2n2nc(CCC(=O)O)c(=O)nc12 -2.55%, COc1ccccc1/C=C/C(=O)NC(=S)Nc1ccc(S(=O)(=O)N(C)c2ccccc2)cc1 -15.9%, COc1ccc(N(C(=O)c2ccncc2)S(=O)(=O)c2ccc(Cl)cc2)cc1 -1.48%, CCOc1cc(C(c2c(C)[nH][nH]c2=O)c2c(C)[nH][nH]c2=O)cc(Br)c1OC -2.68% [at 288 µM], COc1ccc(Cn2nnnc2C(c2ccccc2)N2CCN(C3CCCC3)CC2)cc1 (stereo not drawn) -3.94%, COc1ccc(-c2cc(=O)c3c(O)cc(O)c(-c4cc(-c5cc(=O)c6c(O)cc(OC)cc6o5)ccc4OC)c3o2)cc1 -8.17%, COc1ccc(-c2cc(-c3ccc(C)cc3)n[nH]2)c(O)c1 2.76% [at 288 µM], COc1ccc(C2=C(CN(C)C)C(c3ccccc3)c3ccccc3O2)cc1 (stereo not drawn) -10.7%, CCCc1nc2c(=O)[nH]c3ccccc3c2o1 -14.1%, O=S(=O)(NCCc1c[nH]c2ccccc12)c1ccccc1 1.3% [at 288 µM], COc1cccc(C(=O)/C=C/Nc2ccc(S(=O)(=O)Nc3ccc(C(C)=O)cc3)cc2)c1 19.2% [at 288 µM], COc1ccc(CCNCc2cc(C)n(-c3ccc(OC)cc3)c2C)cc1 -0.328%, COc1ccc(OC)c(C(c2c(C)[nH][nH]c2=O)c2c(C)[nH][nH]c2=O)c1 -15.1% [at 288 µM], CCCCCC1CCC(C(=O)NCCN2CCOCC2)CC1 (stereo not drawn) -20.4%, CC(Sc1nnc(Nc2ccccc2)s1)C(=O)Nc1nc(-c2ccccc2)cs1 (stereo not drawn) 7.12%, COc1ccc(/C=C(\C#N)C(=O)NCc2ccccc2)cc1 -2.96%, COc1ccc(-c2csc(NC(=S)NC(=O)/C=C/c3ccc(C(C)C)cc3)n2)cc1OC -4.13%, Cc1c(C(=O)OCC(=O)Nc2ccc(S(N)(=O)=O)cc2)oc2c1ccc1ccccc12 16.6%, CC(c1cc2ccccc2s1)N(O)C(N)=O (stereo not drawn) 3.82% [at 288 µM], O=C(NC(=S)N1CCCc2ccccc21)c1ccc([N+](=O)[O-])cc1 -11.5%, COc1ccccc1NS(=O)(=O)c1cc(NC(=O)Nc2ccccc2)ccc1N1CCCCC1 -15.4%, O=C(Nc1cc(Br)ccc1O)c1cc(-c2ccccc2)on1 -3.69%, COc1ccc(C2Nc3ccc4ccccc4c3-c3c2c(=O)oc2ccccc32)cc1 (stereo not drawn) -7.64%, COc1ccccc1NS(=O)(=O)c1cc(NC(=O)Nc2ccc(Cl)cc2Cl)ccc1N1CCCCC1 -8.05%, O=C(CCC1CCCCC1)NCCN1C2=NC[C@H](Cc3ccc(O)cc3)N2C[C@H]1Cc1ccc(O)cc1 -7.15% [at 288 µM], CCOc1ccc(C2Nc3ccc4ccccc4c3-c3c2c(=O)oc2ccccc32)cc1 (stereo not drawn) -2.96%, O=C(CC(=O)c1ccccc1)Nc1cc(C(F)(F)F)ccc1Cl 2.38%, COc1cc(O)c(C(=O)c2ccccc2)cc1O 4.39% [at 288 µM], N=c1oc2ccccc2cc1-c1nc(-c2ccc(Cl)cc2)cs1 5.5%, CCCN1CCN(CC(O)COC(c2ccc(OC)cc2)c2ccc(OC)cc2)CC1 (stereo not drawn) 1.78%, CN(C)/C=C(/C(=O)c1ccc(Cl)cc1)S(=O)(=O)c1ccc(Cl)cc1 2.27% [at 288 µM], CCc1oc2ccccc2c1C(=O)c1cc(Br)c(O)c(Br)c1 -17.9%
